# Compounds without any hit were thinned out: in the full panel of roughly 83,000, 20% have a hit.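 Method: cells in 96-well plates; compound added at one concentration; 48 h incubation; percent growth measured; values under 10 scored active.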 The source made the active and inactive calls.
# Test system: IGROV1 ovarian
# Experiment: NCI-60 one-dose screen, 48 h (100 = growth as untreated, 0 = no growth, -100 = all killed)
# Settings: 10 µM unless noted
row,Compound,growth
1,Nc1cc2ccccc2c(=O)n1NC(=O)c1ccc(I)cc1,106% (inactive)
2,CC(=O)Nc1cccc(Nc2nc(N[C@H]3CCCc4ccccc43)c3ccccc3n2)c1,111% (inactive)
3,CCN(CC)C(=O)N/C(N)=N/c1nc2ccccc2s1,72.1% (inactive)
4,O=C(O)c1cccc(-c2ccc(/C=N/NC(=O)c3[nH]c4ccc(Br)cc4c3-c3ccccc3)o2)c1,85% (inactive)
5,NS(=O)(=O)c1ccc(-n2cc(-c3cccc(NC(=O)c4cc(C(F)(F)F)cc(C(F)(F)F)c4)c3)nn2)cc1,63.1% (inactive)
6,C[C@H](Nc1nc(NCCc2ccccc2)nc2ccccc12)c1ccccc1,-84.6% (active)
7,C(=C\c1cc(/C=C/c2ccccc2)c2ccccc2n1)/c1ccccc1,118% (inactive)
8,C=C1CC[C@@H]2[C@]3(C)COC(c4cn(-c5ccccc5)nc4-c4ccccc4)O[C@@H]3CC[C@@]2(C)[C@@H]1C/C=C1/C(=O)OC[C@H]1O (stereo partly specified),-76.7% (active)
9,N#Cc1c(-c2cccc3ccccc23)cc(-c2cccc(OCC(=O)O)c2)[nH]c1=O,110% (inactive)
10,O=C(/C=C/c1cccc(OCc2ccc(F)cc2)c1)c1nc2ccccc2[nH]1,93.5% (inactive)
11,CCOC(=O)C1=C(N)N(c2ccccc2)C2=C(C(=O)CC(C)(C)C2)C1c1cccc(Cl)c1Cl (stereo unspecified),83.6% (inactive)
12,CC(C)c1ccc2c(N)c(C(=O)Nc3ccc(C(F)(F)F)cn3)sc2n1,81.2% (inactive)
13,COc1ccc2cc([C@H](C)C(=O)N/N=C/c3ccc(Br)cc3)ccc2c1,102% (inactive)
14,CC(=O)Oc1ccccc1C(=O)[Se]CC(=O)Nc1cccc(C(F)(F)F)c1,-64.9% (active)
15,COc1ccc(NC(=O)c2sc3nc(C(C)C)ccc3c2N)cc1,100% (inactive)
16,CC1=C(C(=O)OCc2ccccc2)C(c2c(O)cc(O)cc2O)n2c(nc3ccccc32)N1 (stereo unspecified),51% (inactive)
17,N#Cc1ccc(/C=N/NC(=O)c2[nH]c3ccc(Br)cc3c2-c2ccccc2)o1,13.9% (inactive)
18,CC1=C(C(=O)OC(C)C)C(c2cccc(O)c2)NC(=S)N1 (stereo unspecified),110% (inactive)
19,COc1cc(-c2ccc(/C=N/NC(=O)c3[nH]c4ccc(Br)cc4c3-c3ccccc3)s2)cc(OC)c1OC,95.6% (inactive)

row,Compound,growth
1,COc1cc(/C=C/C(=O)c2nnn(-c3ccc(Cl)cc3)c2C)cc(OC)c1OC,59.3% (inactive)
2,CC1=C(C(=O)OCc2ccccc2)C(c2ccc(-n3cncn3)cc2)n2c(nc3ccccc32)N1 (stereo unspecified),62.2% (inactive)
3,COc1cc(-c2cc(-c3cccc(OCC(=O)O)c3)[nH]c(=O)c2C#N)cc(OC)c1OC,109% (inactive)
4,CSc1ccc(C(=O)Nc2ccc3nn(/C(C#N)=C/c4ccccn4)nc3c2)cc1,-83% (active)
5,CSc1ccc(NC(=O)c2ccc3nn(/C(C#N)=C/c4ccccn4)nc3c2)cc1,-87.4% (active)
6,CC1CCCCN1CCCNC(=O)N/C(N)=N/c1nc2ccccc2s1 (stereo unspecified),47.9% (inactive)
7,O=C(O)c1ccc(-c2ccc(/C=N/NC(=O)c3[nH]c4ccc(Br)cc4c3-c3ccccc3)s2)cc1,14.7% (inactive)
8,CSc1ccccc1NC(=O)c1ccc2nnn(/C(C#N)=C/c3ccccn3)c2c1,-81.8% (active)
9,Clc1cccc(Cl)c1/C=C/c1cc(/C=C/c2ccc(Br)cc2)c2ccccc2n1,96.6% (inactive)
10,C=C1CC[C@@H]2[C@]3(C)COC(c4cn[nH]c4-c4ccc(OC)cc4)O[C@@H]3CC[C@@]2(C)[C@@H]1C/C=C1/C(=O)OCC1O (stereo partly specified),17.1% (inactive)
11,CSc1ccc(C(=O)Nc2ccc3nnn(/C(C#N)=C/c4ccccn4)c3c2)cc1,-44.9% (active)
12,CC(=O)Nc1cccc(Nc2nccc(N[C@@H](C)c3ccccc3)n2)c1,15.9% (inactive)
13,O=C(N/N=C/c1ccc(-c2ccc(O)cc2)s1)c1[nH]c2ccc(Br)cc2c1-c1ccccc1,12.9% (inactive)
14,COc1cc(CNC(=O)/C=C/c2ccc3c(c2)OCO3)ccc1OCc1cn(-c2cccc(C(F)(F)F)c2)nn1,44.7% (inactive)
15,O=C(O)c1ccc(-c2ccc(/C=N/NC(=O)c3[nH]c4ccc(Br)cc4c3-c3ccccc3)o2)cc1,17.8% (inactive)
16,CCCCOc1ccc(NC(=O)c2sc3nc(C)ccc3c2N)cc1,17.7% (inactive)
17,Cc1ccc2c(N)c(C(=O)Nc3ccc(-c4ccccc4)cc3)sc2n1,72.5% (inactive)
18,COc1ccc2nc(Nc3cccc(NC(=O)c4ccc(CN5CCCN(C)CC5)c(C(F)(F)F)c4)c3)ccc2c1,-56.4% (active)
19,N#Cc1c(-c2cccnc2)cc(-c2ccc3ccccc3c2)[nH]c1=O,97.6% (inactive)

# Test system: OVCAR-3 ovarian
# Experiment: as above
# Settings: 10 µM unless noted
row,Compound,growth
1,Nc1cc2ccccc2c(=O)n1NC(=O)c1ccc(I)cc1,104% (inactive)
2,CC(=O)Nc1cccc(Nc2nc(N[C@H]3CCCc4ccccc43)c3ccccc3n2)c1,107% (inactive)
3,CCN(CC)C(=O)N/C(N)=N/c1nc2ccccc2s1,68.2% (inactive)
4,O=C(O)c1cccc(-c2ccc(/C=N/NC(=O)c3[nH]c4ccc(Br)cc4c3-c3ccccc3)o2)c1,17.1% (inactive)
5,NS(=O)(=O)c1ccc(-n2cc(-c3cccc(NC(=O)c4cc(C(F)(F)F)cc(C(F)(F)F)c4)c3)nn2)cc1,78.5% (inactive)
6,C[C@H](Nc1nc(NCCc2ccccc2)nc2ccccc12)c1ccccc1,-70.1% (active)
7,C(=C\c1cc(/C=C/c2ccccc2)c2ccccc2n1)/c1ccccc1,103% (inactive)
8,C=C1CC[C@@H]2[C@]3(C)COC(c4cn(-c5ccccc5)nc4-c4ccccc4)O[C@@H]3CC[C@@]2(C)[C@@H]1C/C=C1/C(=O)OC[C@H]1O (stereo partly specified),-77.8% (active)
9,N#Cc1c(-c2cccc3ccccc23)cc(-c2cccc(OCC(=O)O)c2)[nH]c1=O,104% (inactive)
10,O=C(/C=C/c1cccc(OCc2ccc(F)cc2)c1)c1nc2ccccc2[nH]1,68.2% (inactive)
11,CCOC(=O)C1=C(N)N(c2ccccc2)C2=C(C(=O)CC(C)(C)C2)C1c1cccc(Cl)c1Cl (stereo unspecified),87.4% (inactive)
12,CC(C)c1ccc2c(N)c(C(=O)Nc3ccc(C(F)(F)F)cn3)sc2n1,83% (inactive)
13,COc1ccc2cc([C@H](C)C(=O)N/N=C/c3ccc(Br)cc3)ccc2c1,114% (inactive)
14,CC(=O)Oc1ccccc1C(=O)[Se]CC(=O)Nc1cccc(C(F)(F)F)c1,-12% (active)
15,COc1ccc(NC(=O)c2sc3nc(C(C)C)ccc3c2N)cc1,93.9% (inactive)
16,CC1=C(C(=O)OCc2ccccc2)C(c2c(O)cc(O)cc2O)n2c(nc3ccccc32)N1 (stereo unspecified),33.6% (inactive)
17,N#Cc1ccc(/C=N/NC(=O)c2[nH]c3ccc(Br)cc3c2-c2ccccc2)o1,14.6% (inactive)
18,CC1=C(C(=O)OC(C)C)C(c2cccc(O)c2)NC(=S)N1 (stereo unspecified),120% (inactive)
19,COc1cc(-c2ccc(/C=N/NC(=O)c3[nH]c4ccc(Br)cc4c3-c3ccccc3)s2)cc(OC)c1OC,107% (inactive)

row,Compound,growth
1,COc1cc(/C=C/C(=O)c2nnn(-c3ccc(Cl)cc3)c2C)cc(OC)c1OC,22.9% (inactive)
2,CC1=C(C(=O)OCc2ccccc2)C(c2ccc(-n3cncn3)cc2)n2c(nc3ccccc32)N1 (stereo unspecified),24.2% (inactive)
3,COc1cc(-c2cc(-c3cccc(OCC(=O)O)c3)[nH]c(=O)c2C#N)cc(OC)c1OC,110% (inactive)
4,CSc1ccc(C(=O)Nc2ccc3nn(/C(C#N)=C/c4ccccn4)nc3c2)cc1,-92.6% (active)
5,CSc1ccc(NC(=O)c2ccc3nn(/C(C#N)=C/c4ccccn4)nc3c2)cc1,-85% (active)
6,CC1CCCCN1CCCNC(=O)N/C(N)=N/c1nc2ccccc2s1 (stereo unspecified),72.4% (inactive)
7,O=C(O)c1ccc(-c2ccc(/C=N/NC(=O)c3[nH]c4ccc(Br)cc4c3-c3ccccc3)s2)cc1,2.13% (active)
8,CSc1ccccc1NC(=O)c1ccc2nnn(/C(C#N)=C/c3ccccn3)c2c1,-81.9% (active)
9,Clc1cccc(Cl)c1/C=C/c1cc(/C=C/c2ccc(Br)cc2)c2ccccc2n1,111% (inactive)
10,C=C1CC[C@@H]2[C@]3(C)COC(c4cn[nH]c4-c4ccc(OC)cc4)O[C@@H]3CC[C@@]2(C)[C@@H]1C/C=C1/C(=O)OCC1O (stereo partly specified),5.62% (active)
11,CSc1ccc(C(=O)Nc2ccc3nnn(/C(C#N)=C/c4ccccn4)c3c2)cc1,-30.8% (active)
12,CC(=O)Nc1cccc(Nc2nccc(N[C@@H](C)c3ccccc3)n2)c1,18% (inactive)
13,O=C(N/N=C/c1ccc(-c2ccc(O)cc2)s1)c1[nH]c2ccc(Br)cc2c1-c1ccccc1,21.4% (inactive)
14,COc1cc(CNC(=O)/C=C/c2ccc3c(c2)OCO3)ccc1OCc1cn(-c2cccc(C(F)(F)F)c2)nn1,42.9% (inactive)
15,O=C(O)c1ccc(-c2ccc(/C=N/NC(=O)c3[nH]c4ccc(Br)cc4c3-c3ccccc3)o2)cc1,1.4% (active)
16,CCCCOc1ccc(NC(=O)c2sc3nc(C)ccc3c2N)cc1,15.5% (inactive)
17,Cc1ccc2c(N)c(C(=O)Nc3ccc(-c4ccccc4)cc3)sc2n1,79.1% (inactive)
18,COc1ccc2nc(Nc3cccc(NC(=O)c4ccc(CN5CCCN(C)CC5)c(C(F)(F)F)c4)c3)ccc2c1,-48.8% (active)
19,N#Cc1c(-c2cccnc2)cc(-c2ccc3ccccc3c2)[nH]c1=O,102% (inactive)
